Rows were chosen to be rich in hits. Some 7.3% of all compounds tested hit in one or more screens of this group.
HCMV antiviral = qHTS Assay for inhibitors of the human cytomegalovirus (HCMV). HFF cells, HCMV-luciferase reporter, 72 h; hits give low values. activity change, negative = inhibition, % at 57.5 µM. 4.5% of 410,000 active; in the data active means activity change below about -60%; inconclusive means no clear call, values can overlap the other calls; inactive means above about -39%
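Human foreskin fibroblasts infected with luciferase-reporter HCMV at MOI 1 PFU/cell, compounds at two doses. Luciferase measured 72 h post infection; normalized to buffer-only basal and Salinomycin (10uM) controls.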
VACV mCherry inh = qHTS for Stage-Specific Inhibitors of Vaccinia Orthopoxvirus: mCherry Reporter Primary qHTS. Vaccinia virus mCherry reporter infection, fluorescence. Potency, µM (series often up to 36.5 µM), hits mostly inhibitors. 0.63% of 310,000 active; calls by dose curve; tested in A549 cells; further: nearly all actives have a fitted effect of over 35% in size
FMDV inh = High Throughput Screening for Foot and Mouth Disease Virus Antivirals; FMDV antiviral cell-based qHTS; AID 1159524, 2015; 1.2% of 410,000 active; Potency, µM (titrated, usually from 57.9 µM), usual class: inhibitors; calls by dose curve; tested in HEK293T cells; further: read-out not given here; nearly all actives have a fitted effect of over 45% in size
HCV inh = qHTS Assay for Inhibitors of Hepatitis C Virus (HCV) | Potency, µM (top dose mostly 41.8 µM), actives largely listed as inhibitors | Huh7.5.1 HCVcc-Cre infection, luciferase reporter, 44 h | 3.4% of 340,000 active; active means well fitted inhibition curve with a large enough effect; inconclusive means small, poorly fitted or top-dose-only effect, or another doubt; inactive means no such curve, though single readings can be large or run the other way
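After 44 h co-culture of compound, cells and HCVcc-Cre (~0.5 moi), substrate is added for 15 min at room temperature and luciferase measured over 15 sec. Cells were seeded at 1,000/well and pre-cultured 4 h.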
Vaccinia Venus = qHTS for Stage-Specific Inhibitors of Vaccinia Orthopoxvirus: Venus Reporter Primary qHTS. AID 720580, 2013. Vaccinia virus Venus reporter expression, fluorescence. Potency, µM (titrated, usually from 36.5 µM), usual class: inhibitors. 0.46% of 330,000 active; calls by dose curve; tested in A549 cells; further: nearly all actives have a fitted effect of over 30% in size
Each line names hits and unclear results; the compound was inactive in the other large screens; ! = a repeat was not active.

c1csc(-c2nc3c4ccccc4c4ccccc4c3[nH]2)c1	VACV mCherry inh inconclusive, HCV inh 12.6µM, Vaccinia Venus inconclusive
COc1ccc(N2C(=O)[C@@H]3C[C@H]2CN3Cc2cccn2-c2ccccn2)cc1Cl	none (no result: HCMV antiviral, HCV inh)
O=C(N/N=C/c1cccc2cccnc12)c1ccccc1O	HCMV antiviral -102.9, HCV inh inconclusive (no result: VACV mCherry inh, Vaccinia Venus)
COc1ccc(OC)c(S(=O)(=O)N2CCC(C(=O)Nc3ccccc3)CC2)c1	none
Cc1ccc(-c2nn3c(C)nnc3s2)cc1NC(=O)c1ccc(-c2cccc(Cl)c2)o1	HCMV antiviral inconclusive, FMDV inh inconclusive, HCV inh inconclusive
COc1ccc(NC(=S)Nc2ccc(OCc3ccccc3)cc2)c(OC)c1	HCMV antiviral -76.5, HCV inh inconclusive
CNc1ccc(Br)cc(C(=O)/C=C/c2ccc3c(c2)OCO3)c1=O	FMDV inh inconclusive (no result: VACV mCherry inh)
CCC(=O)N(CCC(c1ccco1)C(C)C)Cc1ccccc1 (configuration not stated)	FMDV inh inconclusive
O=C(C[n+]1cc(-c2ccc(Cl)cc2)n2c1CCC2)Nc1nc(-c2ccc(F)cc2)cs1	HCMV antiviral -63, HCV inh 10µM (no result: VACV mCherry inh, Vaccinia Venus)
CCOc1ccccc1NC(=S)Nc1ncccc1C	HCMV antiviral -61.1, VACV mCherry inh inconclusive, HCV inh 6.31µM, Vaccinia Venus inconclusive
COc1ccc(C(C)=O)cc1COC(=O)CCNS(=O)(=O)c1ccc(C(C)=O)cc1	HCV inh inconclusive (no result: VACV mCherry inh, Vaccinia Venus)
Cn1cc(S(=O)(=O)c2cccc(Cl)c2)c(=O)c2cc(F)c(N3CCCCC3)cc21	HCMV antiviral -61 (no result: HCV inh)
COc1ccc(C2=NOC(Cn3nc(C(=O)NCc4cccs4)cc3-c3ccccc3)C2)cc1 (configuration not stated)	HCV inh 10µM
Cc1ccc(CNC(=O)c2ccc(-n3c(C)cc4c3CCCC4)cc2)cc1	none (no result: HCV inh)
O=c1[nH]c(=O)n(C2C[C@H](O)[C@@H](CO)O2)cc1C(F)(F)F (some centres not stated)	VACV mCherry inh 0.501µM, Vaccinia Venus inconclusive
O=C(OCC(=O)N1CCc2ccccc21)c1ccc([N+](=O)[O-])o1	none (no result: VACV mCherry inh, Vaccinia Venus)
COC(=O)Cc1ccc(NC(=O)c2ccc(C(C)(C)C)cc2)cc1	HCMV antiviral -93, FMDV inh 10µM, HCV inh 2.5µM (no result: VACV mCherry inh, Vaccinia Venus)
CCCOc1ccc(CSCCNC(=S)Nc2ccccc2)cc1	HCV inh inconclusive
Nc1nc(SCc2ccccc2[N+](=O)[O-])c2ncn(Cc3ccccc3)c2n1	VACV mCherry inh inconclusive, HCV inh 11.2µM
Cc1ccc(C)c(Nc2nc3nonc3nc2Nc2cccc(C)c2C)c1	HCMV antiviral -101, FMDV inh inconclusive, Vaccinia Venus inconclusive (no result: HCV inh)
CCc1cccc(CC)c1N(COC)C(=O)Cn1cnc2ccccc21	HCMV antiviral inconclusive
CC1CCC(NC(=O)C2CCN(c3nc4ccccc4s3)CC2)CC1 (configuration not stated)	HCV inh 10µM
C=CCNc1nnc(Sc2ncccc2[N+](=O)[O-])s1	HCMV antiviral inconclusive, VACV mCherry inh 10µM, Vaccinia Venus inconclusive
O=C(C(=O)N1CCC(Cc2ccccc2)CC1)c1ccccc1Br	HCMV antiviral -63.4, VACV mCherry inh inconclusive (no result: HCV inh)
CC(=NNC(=S)N1CC2CCC(CC2)C1)c1ccncn1	HCMV antiviral -98, VACV mCherry inh 1.6µM, HCV inh 0.32µM, Vaccinia Venus 6.3µM
Cc1ccc(S(=O)(=O)N2CCN(C(=O)COC(=O)c3ccc(Cl)nc3)CC2)c(C)c1	none (no result: VACV mCherry inh, Vaccinia Venus)
CSC(=S)NCc1cccnc1	HCMV antiviral -81.9, VACV mCherry inh inconclusive, HCV inh inconclusive
Cc1ccc(O)c(C(CC(=O)N2CCCC2)c2ccccc2)c1 (configuration not stated)	none (no result: HCMV antiviral)
Cc1ccc(S(=O)(=O)N/N=C/c2cccc([N+](=O)[O-])c2)cc1	none
COc1ccc(Cl)cc1NC(=O)CSc1nc(N2CCOCC2)nc(N2CCOCC2)n1	HCV inh inconclusive
CC(C)c1nn2c(=O)cc(COC(=O)c3ccccc3NC(=O)c3cccs3)nc2s1	none (no result: HCV inh)
Cn1cnc([N+](=O)[O-])c1Sc1nc(N)nc2c1ncn2Cc1ccccc1	VACV mCherry inh 12.6µM, HCV inh inconclusive, Vaccinia Venus inconclusive
Cc1cc(C)c(NC(=O)CS(=O)CC(=O)Nc2ccc(-n3cnnn3)c(C)c2)c(C)c1 (configuration not stated)	HCMV antiviral -69.3
CC(Cc1cccs1)NC(=S)Nc1ccc(Cl)cc1 (configuration not stated)	HCMV antiviral -92, HCV inh inconclusive
CC(=O)Nc1cccc(OCCCNC(=O)c2ccc(F)cc2)c1	none (no result: VACV mCherry inh, Vaccinia Venus)
CCOC(=O)c1c(NC(=O)/C=C/C(=O)O)sc(C)c1-c1ccc(F)cc1	FMDV inh 32µM
C=CCOc1ccc(/C=N/NC(=O)c2c(C)nc3ccc(Cl)cn23)cc1	none
COc1cccc(Nc2nnc(SCC(=O)Nc3sccc3C(N)=O)s2)c1	HCMV antiviral inconclusive, FMDV inh 15.8µM, HCV inh inconclusive (no result: VACV mCherry inh, Vaccinia Venus)
CSc1ccccc1NC(=O)COc1ccc(Cl)cc1Cl	HCMV antiviral inconclusive, HCV inh inconclusive
Cc1cc(OCC(=O)NNC(=O)c2cccs2)ccc1Br	HCMV antiviral -73.4
O=S(=O)(NCc1ccncc1)c1ccc(Br)s1	HCMV antiviral -61, HCV inh inconclusive, Vaccinia Venus inconclusive
COc1ccc(-n2nnnc2C(c2ccccc2)N2CCC(n3c(=O)[nH]c4ccccc43)CC2)cc1 (configuration not stated)	none (no result: HCV inh)
COc1coc(C(O)CN)cc1=O (configuration not stated)	none
CN(C(=O)COC(=O)c1ccc(C(C)(C)C)cc1)C1CCS(=O)(=O)C1 (configuration not stated)	none
O=C(CN1C(=O)c2ccccc2S1(=O)=O)NCc1c(F)cccc1F	none
COc1ccc(OC)c(NC(=O)c2cccc(NC(=O)c3ccccc3)c2)c1	HCMV antiviral inconclusive, HCV inh 10µM
S=C(NCCc1ccccc1)Nc1cnc2ccccc2c1	HCMV antiviral -63.2 (no result: VACV mCherry inh, Vaccinia Venus)
CC(C)c1ccc(CC(=O)N2CCC2(C)C(=O)Nc2cnc3ccccc3c2)cc1 (configuration not stated)	HCMV antiviral inconclusive, FMDV inh inconclusive (no result: HCV inh)
Cc1nn(-c2ccc(N3CCCCC3)nn2)c(C)c1CCC(=O)Nc1ccc(F)cc1F	none (no result: HCV inh)
